Reference: PubChem BioAssay (Tox21)
Where “and” joins values, the source holds several entries; their conditions need not be identical. Equal entries are not always repeated. Inconclusive results are not listed. A number with no mark means an inactive call. Calls of active or inactive are those of the source. The call rests on the fitted dose curve; in most records, active means well fitted cell-killing curve with a large enough effect in the repeat runs; inconclusive means weak or mixed curves, or effect the other way; inactive means no such curve, though single readings can be large or run the other way.

assay: qHTS assay for identifying genotoxic compounds that show differential cytotoxicity against isogenic chicken DT40 cell lines with known DNA damage response pathways - Rev3 mutant cell line (AID 743014); conditions: chicken DT40 Rev3-/- viability, CellTiter-Glo, 40 h; series mostly up to 68.4 µM; activity, negative = cytotoxicity: at the top concentration; further: nearly all actives have a fitted effect of over 55% in size
Excerpt: National Center for Advancing Translational Sciences [NCATS]
NIH Chemical Genomics Center [NCGC]
U.S. Environmental Protection Agency [EPA]
National Institutes of Environmental Health Sciences [NIEHS]
National Toxicology Program [NTP]
U.S. Food and Drug Administration [FDA]
DNA repair pathways play a critical role in cellular homeostasis by repairing DNA damage induced by endogenous processes and xenobiotics. Isogenic chicken DT40 cell lines deficient in different DNA repair pathways can be used to identify genotoxic compounds and aid in characterizing the nature of the DNA damage induced. Two DNA repair-deficient cell lines with disrupted genes, Rad54/Ku70 or Rev3, were used to screen the Tox21 10K compound library. Possible genotoxicity was based on the presence of a significant increase in cytotoxicity in one or more of the DNA repair-deficient cell lines compared to that observed in the parental DNA repair-proficient cell line. CellTiter Glo viability assay (Promega, Madison, WI) was used to measure cell viability in these cells after compound treatment. This assay includes the data from the Rev3 mutant cell line.
Tox21 Assay Protocol Summary:
300 DT40 mutant cells in 5 uL/well were dispensed into white, solid-bottom 1536-well plates using a Multidrop Combi (ThermoFisher Scientific, Waltham, MA) dispenser. After the assay plates were incubated at 37 C/5% CO2 for approximately 0.5 hour, 23 nL of compounds dissolved in DMSO, positive controls or DMSO only was transferred into the assay plate by a pintool work station (Kalypsys, San Diego, CA). The assay plates were incubated at 37 C/5% CO2 for 40 hours. After 5 uL per well of CellTiter-Glo reagent was added into each well of the assay plates, the plates were incubated for 30 min at room temperature and the luminescence intensity of the plates was measured using a ViewLux (PerkinElmer, Shelton, CT) plate reader.
On the % scale 0 is the no-effect control and ±100 the full control effect; potency means the concentration at half of the fitted maximal effect.

Going from [Cl][Nd]([Cl])[Cl] to CC(C)COC(=O)COc1cc(Cl)c(Cl)cc1Cl, the “activity, negative = cytotoxicity” value rises from -11.3% to 6.96%.

First: CC(=O)OCC1=C(C(=O)O)N2C(=O)[C@@H](NC(=O)CSc3ccncc3)[C@H]2SC1
Second: O=C(O)CN1C(=O)c2cccc3cccc(c23)C1=O
The “activity, negative = cytotoxicity” value of the first is lower: 0.0962% for the first, 6.57% for the second.

Compared with NC(=O)CCCCC(N)=O, CCCCCCCCCCCSCC(=O)O is lower in “activity, negative = cytotoxicity” value: 8.14% for the first, -5.36% for the second.

Compared with CCN(CC)CCNC(=O)c1cc(Cl)c(N)cc1OC, CCSC(=O)N(CC)CC is lower in “activity, negative = cytotoxicity” value: 6.93% for the first, -0.0899% for the second.

Going from CC(C)CC(O)CC(C)C to CC(C)N=C=NC(C)C, the “activity, negative = cytotoxicity” value rises from -9.67% to -4.21%.

First: CC(C)Cc1ccc(CC(=O)O)cc1
Second: CCc1ccc(C)cc1
The “activity, negative = cytotoxicity” value of the first is higher: 14.7% for the first, 1.41% for the second.

First: c1ccc2sc(SSc3nc4ccccc4s3)nc2c1
Second: O=C(O)c1cccc(Oc2ccccc2)c1
The “activity, negative = cytotoxicity” value of the first is higher: 3.85% for the first, -0.51% for the second.

Compared with CC1=C2[C@@H]([C@H](C)CC[C@H]2/C=C(\C)C(=O)O)[C@H](O)C1, CC1CCC(C(C)CS)CC1S (stereo not given) is higher in “activity, negative = cytotoxicity” value: -12.1% for the first, -2.73% for the second.

Going from CC(C)(C)CCCCCCOC(=O)c1ccccc1C(=O)OCCCCCCC(C)(C)C to CCCCCCCCCCCCCCCCCC(=O)OCC(CC)CCCC (stereo not given), the “activity, negative = cytotoxicity” value falls from 2.7% to 0.541%.

Going from N[C@@H](Cc1cc(I)c(O)c(I)c1)C(=O)O to CC(C)c1ccc(C(=O)N=C(N)N)cc1S(C)(=O)=O, the “activity, negative = cytotoxicity” value falls from 3.13% to -29.1%.

Compared with Cc1ccc(Nc2c(F)cccc2Cl)c(CC(=O)O)c1, O=[N+]([O-])c1ccc2ncccc2c1 is higher in “activity, negative = cytotoxicity” value: -0.54% for the first, -0.237% for the second.

Going from CCCCC[C@H](O)/C=C/[C@H]1[C@H](O)CC(=O)[C@@H]1C/C=C\CCCC(=O)O to C[C@H](CS)C(=O)N1CCC[C@H]1C(=O)O, the “activity, negative = cytotoxicity” value falls from 0.894% to -13.4%.

Going from BrC(Br)C(Br)Br to CC1CCCC(=O)C1=O (stereo not given), the “activity, negative = cytotoxicity” value rises from -9.3% to -3.59%.

Going from O=C(O)CO to SCCc1cnccn1, the “activity, negative = cytotoxicity” value rises from -1.89% to 10.4%.

For COC(=O)C1=C(C)NC(C)=C(C(=O)OC(C)(C)CN(C)CCC(c2ccccc2)c2ccccc2)C1c1cccc([N+](=O)[O-])c1 (stereo not given), the Potency was 6.68 µM (active).
For CCCCCCCC/C=C\CCCCCCCC(=O)OCCO, the Potency was 81 µM (active).
With CC[C@H]1OC(=O)[C@H](C)[C@@H](O[C@H]2C[C@@](C)(OC)[C@@H](O)[C@H](C)O2)[C@H](C)[C@@H](O[C@@H]2O[C@H](C)C[C@H](N(C)C)[C@H]2O)[C@](C)(O)C[C@@H](C)CN(C)[C@H](C)[C@@H](O)[C@]1(C)O the Potency was 2.11 µM (active) and 1.81 µM (active).
For CC[C@H]1OC(=O)[C@H](C)[C@@H](O[C@H]2C[C@@](C)(OC)[C@@H](O)[C@H](C)O2)[C@H](C)[C@@H](O[C@@H]2O[C@H](C)C[C@H](N(C)C)[C@H]2O)[C@](C)(O)C[C@@H](C)C(=O)[C@H](C)[C@@H](O)[C@]1(C)O, the Potency was “inactive”.
For CN1CCCN(C(c2ccccc2)c2ccc(Cl)cc2)CC1 (stereo not given), the Potency was 11.9 µM (active).
In the case of CCCCCCCCCCCCCC(=O)OCC(O)CO (stereo not given), the Potency is reported as 43.3 µM (active).

Compared with Cc1cccc2sc(N)nc12, CC(C)(C)S is higher in “activity, negative = cytotoxicity” value: -8.09% [at 95 µM] for the first, -3.93% [at 95 µM] for the second.

With CCC1CCC(CCC(=O)O)C1 (stereo not given) the “activity, negative = cytotoxicity” value was -3.79% [at 95 µM].

First: CC(C)(C(=O)c1cccnc1)c1cccnc1
Second: CC(C(=O)O)c1ccc(C(=O)c2cccs2)cc1 (stereo not given)
The “activity, negative = cytotoxicity” value of the first is higher: 0.996% [at 31.4 µM] for the first, 0.0142% [at 31.4 µM] for the second.

In the case of CCCCCCCCCCCCCOC(=O)CCSCCC(=O)OCCCCCCCCCCCCC, the “activity, negative = cytotoxicity” value is reported as 6.7% [at 31.4 µM].
